Assay outcomes: PubChem BioAssay, SRMLSC
MK inhibit = inhibitors of Streptococcus pneumoniae mevalonate kinase; purified MK, PK/LDH-coupled NADH absorbance 340 nm; inhibition, % at 10 µM; 0.48% of 65,000 active; AID 555;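 active = ranked among the strongest by inhibition in the single 10 µM screen, a fixed top-ranked set picked for dose follow-up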
NADH coupling = inhibitors of enzymes used to reach an NAD/NADH endpoint | coupled PK/LDH NADH assays, four targets | IC50, µM (doses to about 10 µM), without a hit: top-dose inhibition | 0.02% of 65,000 active | AID 774;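 active = single-dose screening hits from any of four coupled enzyme assays that gave an IC50 when retested across doses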;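 also: the DPM-DC format reads NADH fluorescence rather than 340 nm absorbance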
Spn PMK inh = inhibitors of Streptococcus pneumoniae phosphomevalonate kinase | purified PMK, PK/LDH-coupled NADH absorbance 340 nm | inhibition, % at 10 µM | 0.49% of 65,000 active | AID 539;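 active = top-ranked compounds by inhibition in the single 10 µM screen, taking a fixed number of the strongest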;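 also: 0% = full reaction with DMSO carrier and 100% = background rate without enzyme reaction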
Fluor 339 460 = intrinsic fluorescence of library compounds, ex339/em460 – biochemical, MLSMR library, data from DPM-DC assay, artefact control, profiling panel. compound autofluorescence, ex339/em460 nm, NADH buffer; hits give high values; 1 = no-compound wells, NADH background. fluorescence fold increase at 10 µM. 5.5% of 65,000 active;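 active = at 10 µM, mean starting fluorescence two-fold or more over control wells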;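 also: signal is the first read of a kinetic run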
Spn DPM-DC inh = inhibitors of Streptococcus pneumoniae diphosphomevalonate decarboxylase. purified DPM-DC, PK/LDH coupled NADH fluorescence. calls only at 10 µM. 0.49% of 65,000 active. AID 556;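 active = the 320 compounds with the highest percent inhibition in the single-dose primary screen, excluding strongly autofluorescent ones, cut at about 32% in these data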;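 also: kinetic rate of NADH fluorescence loss reporting ADP formed by the decarboxylase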
A340 absorber = compound absorbs light at 340 nm. compound absorbance at 340 nm, fold over control. fold change at 10 µM. 65,000 tested, under 10 active. AID 708;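 active = at 10 µM dose, initial 340 nm absorbance at least 2 fold that of control wells; inactive = change under 2 fold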;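 also: initial absorbance extrapolated from kinetic A340 decline of NADH oxidation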
* = called active by the depositor; i = inactive; / = not tested or not shown; + = active, no number. This is a sample that favours compounds with a hit; in the whole collection about 6.3% have one here.

SMILES	MK inhibit	NADH coupling	Spn PMK inh	Fluor 339 460	Spn DPM-DC inh	A340 absorber
COC(=O)C1C(=O)c2c(n[nH]c2C)CC1(C)C (stereo not given)	5	3%	1	1.1	i	1
CCOc1ccc(C2C=C(c3ccc(C)cc3)Nc3nnnn32)cc1 (stereo not given)	14	6%	5	1.2	i	1
COc1ccccc1OCc1nc(C#N)c(N2CCC(C(N)=O)CC2)o1	7	5%	9	1.1	i	1
COC(=O)c1ccc(-n2nnnc2SCc2ccccc2OC)cc1	7	8%	18	1.1	i	1
CC1(C)Cc2c(c(-c3ccccc3)nc3[nH][nH]c(=O)c23)CO1	5	4%	5	1	i	1
CCOC(=O)c1cn2c3c(c(F)c(F)c(F)c3c1=O)SC(N1CCCC1)=N2	4	4%	4	2.7*	i	1.1
CC1CCN(c2nc3c(c(=O)[nH]c(=O)n3C)n2Cc2ccccc2Cl)CC1	8	5%	5	1.1	i	1
OCCCc1nc2n(n1)C(c1ccccc1)C=C(c1ccccc1)N2 (stereo not given)	10	11%	0	1.9	i	1.1
COCCn1nnnc1C(c1cc2cc(OC)ccc2[nH]c1=O)N1CCC(Cc2ccccc2)CC1 (stereo not given)	5	8%	6	2.1*	i	1
C=CCn1c(C)nc2c(c1=O)c1nc3ccccc3nc1n2-c1ccc(C)cc1	5	5%	2	1	i	1.1
CC1CCCC(C)N1CCNC(=O)C1CCN(S(=O)(=O)N2CCCCC2)CC1 (stereo not given)	0	4%	8	1	i	1
COCCn1c(N)c(C(=O)NCC2CCCO2)c2nc3ccccc3nc21 (stereo not given)	11	7%	3	2.4*	/	1.1
Cc1ccc(-n2cc(C(C)(C)C)[nH]c2=S)cc1	9	5%	5	1.1	i	0.99
CCOC(=O)c1[nH]c2ccc(OC)cc2c1NC(=O)CN1CCN(c2ccccn2)CC1	0	25%	41	2	+	1
COc1ccc(C2C=C(c3ccccc3)Nc3ncnn32)cc1 (stereo not given)	7	6%	12	3.4*	/	1
CCOC(=O)Nc1cc2c(C)cc(=O)oc2cc1C	7	15%	9	3.6*	i	1
c1ccn2c(SCc3ccc4c(c3)OCO4)nnc2c1	48*	21%	12	0.96	i	1
CCNC(=O)c1cc2c(=O)n3cccc(C)c3nc2n1C	7	9%	10	5*	/	1.1
CC(C)Cc1nc(N2CCN(C(=O)c3ccco3)CC2)c(C#N)c2c1CCC2	10	5%	0	1.7	i	1
Cc1ccc(-n2c(SCc3cn4ccsc4n3)nc3ccccc3c2=O)cc1	3	3%	7	1.1	i	1
N#Cc1nc(-c2ccccc2Cl)oc1NCc1ccco1	5	3%	3	1.3	i	1
c1ccc(-c2noc(-c3cccc4ccccc34)n2)cc1	8	8%	11	2.5*	i	1
COc1cccc2c1OC1(C)CC2NC(=O)N1c1cccc(C(=O)Nc2ccc3c(c2)OCCO3)c1 (stereo not given)	0	4%	13	1.1	i	1
CCCCS(=O)(=O)NC1=NCN(C2CCN(Cc3ccccc3)CC2)CN1	7	4%	16	1	i	1
COc1ccc(OC)c(C2C3=C(CCCC3=O)Nc3nc4ccccc4n32)c1 (stereo not given)	9	7%	8	1.7	i	1.1
SMILES	MK inhibit	NADH coupling	Spn PMK inh	Fluor 339 460	Spn DPM-DC inh	A340 absorber
COC(=O)c1[nH]c2cccc(OC)c2c1NC(=O)CN1CCC(C(N)=O)(N2CCCCC2)CC1	5	5%	4	3.7*	/	1
C=CCSc1nnc(NC(=O)c2cccc(S(=O)(=O)N3CCOCC3)c2)s1	6	8%	9	1.1	i	1.2
CCOc1cc(NC(=O)C2CC2)c(OCC)cc1NC(=O)c1cccnc1	0	0%	0	1.1	i	1
O=c1c2c3nc4ccccc4nc3n(CCN3CCOCC3)c2ncn1CCN1CCOCC1	6	9%	15	1.3	i	1.1
CNC(=O)C1C2C=CC3(O2)C1C(=O)N(CCOC)C3C(=O)NCc1ccc(OC)cc1 (stereo not given)	4	1%	0	1.1	i	1
CCOC(=O)c1c(CN2CCN(CCO)CC2)n(C)c2cc(Br)c(OC)cc12	10	3%	0	1.1	i	1
Nc1c2c(nc3ccccc13)N(c1ccccc1)CC2	42*	21%	0	2.3*	/	1.1
CC(CCc1ccccc1)NCC(O)c1ccc(O)c(C(N)=O)c1 (stereo not given)	6	2%	0	2.5*	/	1
CCOc1cc(C(=O)NCc2nnc(SCC(=O)OC)n2C)cc(OCC)c1OCC	0	12%	12*	1	i	1
CCN1C(=O)c2ccccc2S(=O)(=O)c2ccc(C(=O)NCc3cccnc3)cc21	2	0%	0	1.1	i	1
Cc1[nH]n2c(=O)cc(C(C)(C)C)nc2c1-c1ccccc1	12	16%	13	2.3*	i	1
Nc1c2c(nc3ccn(-c4ccccc4)c(=O)c13)CCCCC2	0	6%	8	2.1*	i	1
Cn1c(C(=O)N2CCCc3ccccc32)cc2c(=O)n3ccccc3nc21	14	15%	16	2.6*	i	1.1
c1ccc2nc3c(nc2c1)c1ccccc1n3CCN1CCOCC1	5	2%	2	1.2	i	1.1
COC(=O)Cc1ccc2c3ccccc3n(C)c2c1	8	4%	0	1.2	i	1.1
O=C(COC(=O)c1cc(=O)[nH]c2ccccc12)NC(=O)NC1CCCCC1	0	9%	13	2*	i	1.1
O=C(COc1nnc2ccccn12)N1CCN(S(=O)(=O)c2ccccc2)CC1	12	4%	13	3.4*	/	1
COc1ccc(-c2nc(C#N)c(N3CCN(c4cccc(Cl)c4)CC3)o2)cc1OC	16	11%	18	2.1*	i	1
COc1cc(C(=O)Nc2ccc3c(c2)OCO3)ccc1-n1cnnn1	14	19%	12	1.2	+	1
COC(=O)c1c(C#N)c(N)nc2c1CCCC2	12	6%	0	3.8*	/	1.1
CC(=O)c1cccc(NC(=O)c2cc3nc(C)cc(C)n3n2)c1	5	10%	7	2.5*	i	1
Cc1cc(N2CCOCC2)n2nc(C)c(-c3ccccc3)c2n1	9	9%	17	1.1	i	1.1
COc1ccc(C2(C(F)(F)F)NC(=O)N(C)C(=O)N2C)cc1 (stereo not given)	0	4%	12	1.1	i	1
CCOC(=O)Nc1ccc2c(CN3C(=O)NC4(CCCC4)C3=O)cc(=O)oc2c1	0	2%	5	3.3*	/	1.1
Cc1cccn2c(=O)c3cc(C#N)c(=NC(=O)c4ccncc4)n(CCCOC(C)C)c3nc12	0	3%	6	3.6*	/	1.1
